Of roughly 8,800 targets only a part is listed; those with a hit were picked by preference. About 0.5% of all pairs of compound and target were hits.
Legend:
Experiment in all cases: log2 fold change, soluble protein after heating vs DMSO (PISA); higher = thermal stabilisation; K562 lysate, 10 uM; active = over 0.2 and 3.5 SD of the protein, either way, in both replicates (recomputed)
erlotinib = compound: C#Cc1cccc(Nc2ncnc3cc(OCCOC)c(OCCOC)cc23)c1 [erlotinib]
How it was run: (§1)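 Dounce homogenisation of K562 pellets in PBS pH 7.4 with 1 mM MgCl2 produced a crude extract, used at 1 mg/mL protein. Exposure to 10 μM compound lasted 30 min, and aliquots were then heated for 3 min across 48°C-58°C, pooled and brought to 0.5% NP-40 at 4°C. The supernatant after 21,000xg for 90 min was quantified by TMTpro 16plex LC-MS/MS with channel sums equalised. Duplicate values are given as log-two fold change in thermal stability relative to solvent controls.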

[1] = compound: C/C(=N\NC(=O)C1=CC(=CC=C1)S(=O)(=O)N2CCOCC2)/C3=C(C=CC(=C3)Cl)O
How it was run: as §1

[2] = compound: C1=CC(=CC=C1C2=NC3=C(N2)C=C(C=C3)C(=O)N)OC4=CC=C(C=C4)Cl
How it was run: as §1

[3] = compound: C1=CC2=C(C=CC(=C2)/C=C\3/C(=O)NC(=NCC4=CC=CS4)S3)N=C1
How it was run: as §1

[4] = compound: C1=CC2=NC=CN=C2C=C1/C=C/3\C(=O)NC(=O)S3
How it was run: as §1

[5] = compound: C1=CC=C(C=C1)C2=NC(=C(N2)C3=CC=NC=C3)C4=CC(=C(C=C4)Cl)O
How it was run: as §1

[6] = compound: C1=CC=C2C(=C1)C3=NNC4=CC=CC(=C43)C2=O
How it was run: as §1

[7] = compound: C1CCN(C1)C(=O)NC2=CC=CC(=C2)NC3=NC=C(C(=N3)NCCC4=CN=CN4)Br
How it was run: as §1

[8] = compound: C1CN(CCC1(CC2=CC=C(C=C2)Cl)N)C3=NC=NC4=C3C=CN4
How it was run: as §1

IRAK-1-4 Inhibitor I = compound: C1COCCN1CCN2C3=CC=CC=C3N=C2NC(=O)C4=CC(=CC=C4)[N+](=O)[O-] [IRAK-1-4 Inhibitor I]
How it was run: as §1

ibrutinib = compound: C=CC(=O)N1CCC[C@@H](n2nc(-c3ccc(Oc4ccccc4)cc3)c3c(N)ncnc32)C1 [ibrutinib]
How it was run: as §1

[9] = compound: CC(=O)c1cnc2ccc(-c3cc(Cl)c(O)c(Cl)c3)nc2c1N[C@H]1CC[C@H](CN(C)C)CC1
How it was run: as §1

ralimetinib = compound: CC(C)(C)Cn1c(N)nc2ccc(-c3[nH]c(C(C)(C)C)nc3-c3ccc(F)cc3)nc21 [ralimetinib]
How it was run: as §1

[10] = compound: CC(C)(O)CC(=O)NCCn1ccc2ncnc(Nc3ccc(Oc4cccc(C(F)(F)F)c4)c(Cl)c3)c21
How it was run: as §1

[11] = compound: CC(C)C1=C2N=C(C=C(N2N=C1)NCC3=CC=CC=C3)NCCCCCCN
How it was run: as §1

[12] = compound: CC1=C(C(CC(=O)N1)C2=CC=C(C=C2)C(F)(F)F)C(=O)NC3=C(C=C4C(=C3)C=NN4)F
How it was run: as §1

[13] = compound: CC1=C(C2=C(C=C1)C(=O)C3=CC=CC=C3N2CCCN)C
How it was run: as §1

[14] = compound: CC1=C(C=C(C=C1)NC(=O)C2=CC(=CC=C2)N(C)C)NC(=O)C3=CC=C(C=C3)O
How it was run: as §1

[15] = compound: CC1=CC=C(C=C1)SC2=C3C=C(SC3=CN=C2)C(=O)N
How it was run: as §1

[16] = compound: CC1=C(C=C(C=C1)NC(=O)C2=CC(=CC=C2)C(C)(C)C#N)NC3=CC4=C(C=C3)N=CN(C4=O)C
How it was run: as §1

Measured: log2 fold change

GSTM2 (UniProt P28161)
Sequence of UniProt P28161 (P28161 whole entry, looked up): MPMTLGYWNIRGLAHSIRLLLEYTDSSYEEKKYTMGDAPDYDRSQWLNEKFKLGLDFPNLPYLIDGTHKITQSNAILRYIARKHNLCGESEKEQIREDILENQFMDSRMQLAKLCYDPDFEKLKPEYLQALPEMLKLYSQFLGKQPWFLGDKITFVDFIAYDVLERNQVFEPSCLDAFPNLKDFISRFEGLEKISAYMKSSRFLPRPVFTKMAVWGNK
inactive: erlotinib -0.083 | [1] 0.041 | [2] -0.038 | [3] -0.007 | [4] 0.079 | [5] -0.008 | [6] -0.012 | [7] -0.021 | [8] -0.054 | IRAK-1-4 Inhibitor I 0.037 | ibrutinib 0.081 | [9] 0.009 | ralimetinib -0.006 | [10] -0.067 | [11] -0.021 | [12] -0.119 | [13] -0.033 | [14] 0.004 | [15] -0.021

GPR108 (UniProt Q9NPR9)
inactive: erlotinib 0.035 | [1] 0.022 | [2] 0 | [3] 0.066 | [4] 0.015 | [5] 0.056 | [6] -0.028 | [7] -0.015 | [8] 0.03 | IRAK-1-4 Inhibitor I -0.026 | ibrutinib -0.017 | [9] -0.063 | ralimetinib 0.001 | [10] -0.024 | [11] -0.08 | [12] 0.039 | [13] 0.049 | [16] 0.027 | [14] -0.062 | [15] -0.004

HSPB1 (UniProt P04792)
Sequence of UniProt P04792 (P04792 whole entry, looked up): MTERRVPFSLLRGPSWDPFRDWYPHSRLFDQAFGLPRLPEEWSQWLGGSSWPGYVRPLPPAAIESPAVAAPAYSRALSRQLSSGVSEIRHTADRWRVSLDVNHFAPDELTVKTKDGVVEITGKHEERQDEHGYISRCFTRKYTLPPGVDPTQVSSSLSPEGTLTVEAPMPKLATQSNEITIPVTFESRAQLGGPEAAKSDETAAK
inactive: erlotinib 0.004 | [1] -0.03 | [2] 0.03 | [3] -0.012 | [4] 0.001 | [5] -0.009 | [6] 0.034 | [7] -0.013 | [8] -0.025 | IRAK-1-4 Inhibitor I 0.006 | ibrutinib -0.015 | [9] -0.008 | ralimetinib 0.022 | [10] -0.016 | [11] 0.012 | [12] 0 | [13] 0.016 | [16] -0.117 | [14] 0.006 | [15] 0.003

GSTM4 (UniProt Q03013)
Sequence of UniProt Q03013 (Q03013 whole entry, looked up): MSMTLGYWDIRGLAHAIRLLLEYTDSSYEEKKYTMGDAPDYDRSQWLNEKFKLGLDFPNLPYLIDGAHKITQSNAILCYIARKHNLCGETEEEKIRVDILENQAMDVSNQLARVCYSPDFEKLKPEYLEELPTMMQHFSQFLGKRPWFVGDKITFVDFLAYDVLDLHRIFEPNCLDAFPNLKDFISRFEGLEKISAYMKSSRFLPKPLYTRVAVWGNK
inactive: erlotinib 0.006 | [1] -0.044 | [2] -0.073 | [3] -0.026 | [4] 0.141 | [5] 0.046 | [6] -0.025 | [7] -0.109 | [8] -0.025 | IRAK-1-4 Inhibitor I -0.064 | ibrutinib -0.139 | [9] -0.006 | ralimetinib -0.013 | [10] -0.051 | [11] -0.079 | [12] 0.096 | [13] 0.037 | [16] -0.136 | [14] -0.027 | [15] 0.042

GOLGA1 (UniProt Q92805)
Sequence of UniProt Q92805 (Q92805 whole entry, looked up): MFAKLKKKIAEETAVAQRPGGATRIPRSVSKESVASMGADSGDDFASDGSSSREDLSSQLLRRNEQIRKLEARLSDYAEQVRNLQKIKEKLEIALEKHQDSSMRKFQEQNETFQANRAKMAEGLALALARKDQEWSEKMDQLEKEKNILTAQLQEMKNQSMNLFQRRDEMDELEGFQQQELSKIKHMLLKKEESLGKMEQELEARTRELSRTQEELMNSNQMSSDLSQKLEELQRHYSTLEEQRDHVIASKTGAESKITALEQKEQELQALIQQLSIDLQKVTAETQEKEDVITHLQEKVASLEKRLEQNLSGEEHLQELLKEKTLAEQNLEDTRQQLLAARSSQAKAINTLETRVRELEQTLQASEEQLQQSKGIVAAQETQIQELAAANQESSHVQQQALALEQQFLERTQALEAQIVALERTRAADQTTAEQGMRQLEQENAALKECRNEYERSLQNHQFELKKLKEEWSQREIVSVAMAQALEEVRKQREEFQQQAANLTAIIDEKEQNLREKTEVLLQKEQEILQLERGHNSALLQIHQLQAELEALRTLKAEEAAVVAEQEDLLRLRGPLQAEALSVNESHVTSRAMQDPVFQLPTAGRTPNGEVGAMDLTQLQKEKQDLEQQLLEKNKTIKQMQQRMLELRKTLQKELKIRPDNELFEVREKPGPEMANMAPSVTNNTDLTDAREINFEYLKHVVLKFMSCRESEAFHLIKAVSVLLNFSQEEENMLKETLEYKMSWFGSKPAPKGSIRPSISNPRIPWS
inactive: erlotinib 0.029 | [1] 0.09 | [2] -0.002 | [3] -0.004 | [4] 0.021 | [5] 0 | [6] 0.124 | [7] 0.018 | [8] 0.038 | IRAK-1-4 Inhibitor I 0.017 | ibrutinib 0.128 | [9] 0.008 | ralimetinib -0.024 | [10] -0.018 | [11] -0.019 | [12] 0.081 | [13] 0.027 | [16] -0.023 | [14] 0.019 | [15] 0.034

INPP4A (UniProt Q96PE3)
inactive: erlotinib 0.002 | [1] 0.007 | [2] 0.017 | [3] -0.005 | [4] -0.023 | [5] 0.099 | [6] 0.069 | [7] -0.018 | [8] -0.051 | IRAK-1-4 Inhibitor I 0.066 | ibrutinib -0.166 | [9] 0.001 | ralimetinib 0.061 | [10] -0.013 | [11] -0.034 | [12] 0.02 | [13] -0.086 | [16] 0.022 | [14] -0.053 | [15] -0.025

HMBOX1 isoform 5 (UniProt Q6NT76)
Sequence of UniProt Q6NT76 (Q6NT76 whole entry, looked up): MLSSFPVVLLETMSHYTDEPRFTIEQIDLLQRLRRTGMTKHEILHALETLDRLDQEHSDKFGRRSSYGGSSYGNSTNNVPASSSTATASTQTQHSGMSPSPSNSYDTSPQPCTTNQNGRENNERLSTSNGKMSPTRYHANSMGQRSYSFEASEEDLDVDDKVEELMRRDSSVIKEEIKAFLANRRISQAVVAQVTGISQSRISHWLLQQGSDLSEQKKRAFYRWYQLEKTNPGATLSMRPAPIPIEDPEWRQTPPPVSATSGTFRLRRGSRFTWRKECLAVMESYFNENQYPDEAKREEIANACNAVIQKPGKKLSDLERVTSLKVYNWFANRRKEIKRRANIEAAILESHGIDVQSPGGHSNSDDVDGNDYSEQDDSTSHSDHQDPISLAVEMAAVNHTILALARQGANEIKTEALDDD
inactive: erlotinib 0.045 | [1] -0.094 | [2] -0.004 | [3] 0.026 | [4] -0.037 | [5] -0.004 | [6] -0.057 | [7] -0.028 | [8] 0.004 | IRAK-1-4 Inhibitor I -0.009 | ibrutinib 0.051 | [9] 0.021 | ralimetinib 0.026 | [10] 0.007 | [11] 0.072 | [12] -0.014 | [13] 0.052 | [16] 0.015 | [14] 0.005 | [15] 0.054

HADHA (UniProt P40939)
active: [2] 0.387
inactive: erlotinib -0.08 | [1] 0.042 | [3] 0.014 | [4] -0.087 | [5] -0.003 | [6] 0.026 | [7] -0.067 | [8] 0.04 | IRAK-1-4 Inhibitor I 0.031 | ibrutinib 0.078 | [9] -0.057 | ralimetinib 0.012 | [10] 0.05 | [11] -0.042 | [12] -0.031 | [13] -0.01 | [16] 0.055 | [14] -0.033 | [15] 0.077

ICAM2 (UniProt P13598)
Sequence of UniProt P13598 (P13598 whole entry, looked up): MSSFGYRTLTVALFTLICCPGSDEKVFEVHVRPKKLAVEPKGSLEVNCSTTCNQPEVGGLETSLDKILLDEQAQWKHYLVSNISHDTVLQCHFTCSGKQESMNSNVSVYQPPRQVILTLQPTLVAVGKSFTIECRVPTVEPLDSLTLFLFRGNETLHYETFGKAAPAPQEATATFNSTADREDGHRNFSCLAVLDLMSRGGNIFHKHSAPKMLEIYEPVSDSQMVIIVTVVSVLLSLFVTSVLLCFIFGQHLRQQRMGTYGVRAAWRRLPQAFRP
inactive: erlotinib 0.004 | [1] -0.022 | [2] 0.023 | [3] -0.029 | [4] -0.01 | [5] -0.011 | [6] 0.021 | [7] 0.032 | [8] 0.005 | IRAK-1-4 Inhibitor I 0.061 | ibrutinib 0.058 | [9] 0.043 | ralimetinib 0.001 | [10] -0.019 | [11] -0.016 | [12] 0.005 | [13] 0.012 | [16] 0.023 | [14] -0.028 | [15] -0.028

KDM5C (UniProt P41229)
inactive: erlotinib 0.052 | [1] 0.017 | [2] 0.022 | [3] -0.059 | [4] -0.009 | [5] -0.041 | [6] -0.031 | [7] -0.053 | [8] -0.002 | IRAK-1-4 Inhibitor I 0.01 | ibrutinib 0.089 | [9] -0.132 | ralimetinib 0.005 | [10] -0.02 | [11] 0.015 | [12] 0.01 | [13] 0.012 | [16] -0.013 | [14] 0.031 | [15] 0.001

HNRNPLL (UniProt Q8WVV9)
Sequence of UniProt Q8WVV9 (Q8WVV9 whole entry, looked up): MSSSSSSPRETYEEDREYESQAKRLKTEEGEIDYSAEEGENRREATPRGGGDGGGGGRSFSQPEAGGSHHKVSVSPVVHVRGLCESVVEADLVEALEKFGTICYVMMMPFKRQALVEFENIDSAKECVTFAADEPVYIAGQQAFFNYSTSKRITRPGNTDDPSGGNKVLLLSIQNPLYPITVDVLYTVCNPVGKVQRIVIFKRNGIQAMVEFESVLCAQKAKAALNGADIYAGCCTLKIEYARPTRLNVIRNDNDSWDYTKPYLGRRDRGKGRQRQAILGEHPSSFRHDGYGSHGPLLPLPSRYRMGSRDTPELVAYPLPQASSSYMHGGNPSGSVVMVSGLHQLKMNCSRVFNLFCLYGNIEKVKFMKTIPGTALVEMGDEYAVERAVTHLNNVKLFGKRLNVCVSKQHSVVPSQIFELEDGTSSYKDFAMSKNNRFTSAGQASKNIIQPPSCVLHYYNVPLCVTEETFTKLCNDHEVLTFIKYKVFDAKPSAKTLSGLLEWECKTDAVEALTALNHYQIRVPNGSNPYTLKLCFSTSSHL
inactive: erlotinib 0.007 | [1] 0 | [2] 0.011 | [3] 0.009 | [4] -0.017 | [5] -0.019 | [6] -0.035 | [7] 0.006 | [8] -0.009 | IRAK-1-4 Inhibitor I -0.026 | ibrutinib -0.024 | [9] 0.016 | ralimetinib 0.005 | [10] 0.005 | [11] -0.004 | [12] -0.019 | [13] -0.012 | [16] 0.026 | [14] 0.024 | [15] 0.021

IMMT (UniProt C9J406)
inactive: erlotinib 0.077 | [1] 0.041 | [2] -0.028 | [3] 0.001 | [4] 0.043 | [5] 0.028 | [6] -0.032 | [7] -0.222 | [8] 0.325 | IRAK-1-4 Inhibitor I -0.016 | ibrutinib 0.119 | [9] 0.046 | ralimetinib 0.126 | [10] -0.14 | [11] -0.096 | [12] 0.099 | [13] -0.03 | [16] -0.002 | [14] 0.012 | [15] -0.015

GIT1 (UniProt Q9Y2X7)
Sequence of UniProt Q9Y2X7 (Q9Y2X7 whole entry, looked up): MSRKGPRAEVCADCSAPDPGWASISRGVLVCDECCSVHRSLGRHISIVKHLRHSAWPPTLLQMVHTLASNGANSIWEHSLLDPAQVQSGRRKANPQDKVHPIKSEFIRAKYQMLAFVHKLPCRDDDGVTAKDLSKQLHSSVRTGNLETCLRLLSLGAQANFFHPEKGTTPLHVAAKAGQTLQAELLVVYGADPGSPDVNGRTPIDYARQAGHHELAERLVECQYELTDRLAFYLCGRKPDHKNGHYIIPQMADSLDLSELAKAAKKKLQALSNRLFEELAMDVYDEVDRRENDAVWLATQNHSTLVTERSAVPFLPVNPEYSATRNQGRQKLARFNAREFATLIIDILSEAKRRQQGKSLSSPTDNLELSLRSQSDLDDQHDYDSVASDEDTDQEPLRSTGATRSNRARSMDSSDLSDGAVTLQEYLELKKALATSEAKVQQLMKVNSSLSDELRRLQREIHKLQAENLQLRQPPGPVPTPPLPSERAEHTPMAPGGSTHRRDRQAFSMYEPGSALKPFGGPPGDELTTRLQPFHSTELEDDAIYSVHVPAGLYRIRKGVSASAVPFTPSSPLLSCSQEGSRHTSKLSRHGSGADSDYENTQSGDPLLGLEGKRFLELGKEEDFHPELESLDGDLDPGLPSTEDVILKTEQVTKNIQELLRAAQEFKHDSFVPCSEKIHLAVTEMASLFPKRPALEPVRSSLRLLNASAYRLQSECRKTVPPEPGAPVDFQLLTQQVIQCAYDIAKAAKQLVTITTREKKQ
inactive: erlotinib -0.003 | [1] 0.011 | [2] -0.039 | [3] 0.054 | [4] -0.014 | [5] -0.014 | [6] -0.009 | [7] 0 | [8] -0.011 | IRAK-1-4 Inhibitor I 0.017 | ibrutinib 0.075 | [9] -0.002 | ralimetinib -0.042 | [10] 0.033 | [11] -0.004 | [12] -0.074 | [13] -0.012 | [16] 0.044 | [14] -0.007 | [15] 0.024

INTS10 (UniProt Q9NVR2)
inactive: erlotinib 0.008 | [1] 0.056 | [2] -0.001 | [3] 0.061 | [4] -0.044 | [5] 0.026 | [6] -0.061 | [7] -0.006 | [8] 0.044 | IRAK-1-4 Inhibitor I -0.004 | ibrutinib 0.079 | [9] 0.021 | ralimetinib 0.01 | [10] -0.02 | [11] -0.023 | [12] 0.036 | [13] 0 | [16] 0.002 | [14] -0.014 | [15] 0.036

KHDRBS1 (UniProt Q07666)
Sequence of UniProt Q07666 (Q07666 whole entry, looked up): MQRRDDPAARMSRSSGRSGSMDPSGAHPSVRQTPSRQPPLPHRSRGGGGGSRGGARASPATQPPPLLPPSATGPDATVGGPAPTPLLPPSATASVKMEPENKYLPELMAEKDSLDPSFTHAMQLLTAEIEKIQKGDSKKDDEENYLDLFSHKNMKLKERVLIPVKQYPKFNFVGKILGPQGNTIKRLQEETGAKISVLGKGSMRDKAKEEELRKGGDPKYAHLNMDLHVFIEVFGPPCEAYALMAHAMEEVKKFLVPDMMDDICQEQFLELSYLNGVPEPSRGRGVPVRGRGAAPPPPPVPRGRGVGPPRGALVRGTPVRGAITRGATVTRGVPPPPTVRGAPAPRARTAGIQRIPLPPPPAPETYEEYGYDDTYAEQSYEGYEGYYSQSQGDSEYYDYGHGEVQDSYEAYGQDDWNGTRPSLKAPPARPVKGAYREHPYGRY
inactive: erlotinib -0.013 | [1] 0.001 | [2] -0.035 | [3] 0.009 | [4] -0.038 | [5] 0.006 | [6] -0.016 | [7] 0.026 | [8] 0.037 | IRAK-1-4 Inhibitor I -0.013 | ibrutinib 0.023 | ralimetinib -0.021 | [10] -0.009 | [11] 0.016 | [12] 0.023 | [13] 0.007 | [16] -0.026 | [14] 0 | [15] 0.044
active: [9] -0.517

GTF2I (UniProt P78347)
Sequence of UniProt P78347 (P78347 whole entry, looked up): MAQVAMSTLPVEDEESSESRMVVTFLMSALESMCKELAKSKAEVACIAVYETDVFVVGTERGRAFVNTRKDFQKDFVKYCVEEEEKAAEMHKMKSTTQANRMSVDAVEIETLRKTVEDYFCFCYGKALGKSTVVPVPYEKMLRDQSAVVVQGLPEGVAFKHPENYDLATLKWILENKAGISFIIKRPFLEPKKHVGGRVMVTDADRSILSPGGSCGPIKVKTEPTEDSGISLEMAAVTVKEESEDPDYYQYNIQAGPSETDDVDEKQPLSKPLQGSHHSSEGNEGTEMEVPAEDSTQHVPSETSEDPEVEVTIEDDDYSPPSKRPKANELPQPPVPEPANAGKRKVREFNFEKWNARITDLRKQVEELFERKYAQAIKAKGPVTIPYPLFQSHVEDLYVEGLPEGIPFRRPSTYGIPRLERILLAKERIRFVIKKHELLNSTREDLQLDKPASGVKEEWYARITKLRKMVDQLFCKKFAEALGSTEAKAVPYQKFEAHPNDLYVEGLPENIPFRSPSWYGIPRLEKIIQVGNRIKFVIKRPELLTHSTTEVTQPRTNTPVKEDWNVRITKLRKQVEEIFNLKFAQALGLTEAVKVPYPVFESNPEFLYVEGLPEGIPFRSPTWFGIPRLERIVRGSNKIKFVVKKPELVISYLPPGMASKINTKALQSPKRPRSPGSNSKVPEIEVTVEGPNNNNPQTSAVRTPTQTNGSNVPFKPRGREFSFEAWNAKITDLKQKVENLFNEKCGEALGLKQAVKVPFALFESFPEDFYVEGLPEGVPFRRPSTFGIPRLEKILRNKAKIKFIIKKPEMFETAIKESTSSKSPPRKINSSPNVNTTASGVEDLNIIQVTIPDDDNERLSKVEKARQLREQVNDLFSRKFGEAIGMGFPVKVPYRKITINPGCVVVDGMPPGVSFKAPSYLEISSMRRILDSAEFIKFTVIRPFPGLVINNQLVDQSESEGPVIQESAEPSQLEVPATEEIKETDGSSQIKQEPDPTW
inactive: erlotinib -0.005 | [1] 0.016 | [2] -0.02 | [3] 0.018 | [4] 0.008 | [5] -0.003 | [6] -0.034 | [7] -0.002 | [8] -0.031 | IRAK-1-4 Inhibitor I -0.007 | ibrutinib -0.004 | [9] -0.002 | ralimetinib 0.007 | [10] -0.004 | [11] 0.012 | [12] -0.007 | [13] 0.005 | [16] -0.027 | [14] 0.033 | [15] -0.001

Reference: the supplement of paper PMC10849652
